This is part of a sample that, as a whole, favours compounds with a hit. Of some 83,000 tested, about 20% had one in any assay.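 The endpoint reported here, percent growth, reads 100 for growth as untreated, 0 for no net growth and -100 for all cells dead.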 A number with no mark means an inactive call. Active and inactive are the calls of the source. Rule for the calls: active = growth percent below 10; inactive = the rest.
How the values were obtained:
Test in all cases: NCI-60 one-dose screen, 48 h (100 = growth as untreated, 0 = no growth, -100 = all killed)
Details in all cases: 10 µM
HT29 colon = tested on: HT29 colon
SNB-75 CNS = tested on: SNB-75 CNS
SNB-19 CNS = tested on: SNB-19 CNS
U251 CNS = tested on: U251 CNS
PC-3 prostate = tested on: PC-3 prostate
SK-MEL-5 melanoma = tested on: SK-MEL-5 melanoma
UACC-62 melanoma = tested on: UACC-62 melanoma
LOX IMVI melanoma = tested on: LOX IMVI melanoma
SK-MEL-28 melanoma = tested on: SK-MEL-28 melanoma
SK-MEL-2 melanoma = tested on: SK-MEL-2 melanoma
EKVX NSCLC = tested on: EKVX NSCLC
SN12C renal = tested on: SN12C renal
UO-31 renal = tested on: UO-31 renal
TK-10 renal = tested on: TK-10 renal
ACHN renal = tested on: ACHN renal
CAKI-1 renal = tested on: CAKI-1 renal
MOLT-4 leukemia = tested on: MOLT-4 leukemia
SR leukemia = tested on: SR leukemia
CCRF-CEM leukemia = tested on: CCRF-CEM leukemia
A498 renal = tested on: A498 renal

SMILES	growth (HT29 colon)	growth (SNB-75 CNS)	growth (SNB-19 CNS)	growth (U251 CNS)	growth (PC-3 prostate)	growth (SK-MEL-5 melanoma)	growth (UACC-62 melanoma)	growth (LOX IMVI melanoma)	growth (SK-MEL-28 melanoma)	growth (SK-MEL-2 melanoma)	growth (EKVX NSCLC)	growth (SN12C renal)	growth (UO-31 renal)	growth (TK-10 renal)	growth (ACHN renal)	growth (CAKI-1 renal)	growth (MOLT-4 leukemia)	growth (SR leukemia)	growth (CCRF-CEM leukemia)	growth (A498 renal)
CN(C)CCCn1c(=O)c2ccccc2c2cnc3[nH]ccc3c21	-9.52% (active)	26.5%	13.6%	8.32% (active)	-9.22% (active)	10.3%	-20.2% (active)	1.3% (active)	21.1%	-8.38% (active)	10.5%	10.2%	0.877% (active)	8.77% (active)	-1.65% (active)	22.5%	-5.39% (active)	-35% (active)		
CN(C)c1ccc(Cc2ccc(N(C)C)cc2Cl)c(Cl)c1	102%	77.7%	102%	110%	86.8%	91.9%	88.6%	96%	105%	113%	103%	99.2%	67.6%	88.9%	98.4%	99.1%	46%	88.9%	91.6%	
Cc1ccc(NC(=O)Nc2c(Cl)cccc2Cl)cn1	130%	92.1%	102%	89.8%	83.8%	87.1%	78.7%	101%	130%	91.4%	58.8%	105%	72.1%	128%	95.5%		86.9%	59.1%	69.5%	106%
CC(C)=CCc1cc(O)cc2c1OC(C=C(C)C)C1=C2C(=O)C2=C(C1=O)S(=O)(=O)CCN2 (configuration not stated)	64.8%	72.2%	46.2%	-14.3% (active)	6.32% (active)	16.2%	9.11% (active)	4.91% (active)	36.8%	28.8%	50.2%	-44.1% (active)	54%	122%	73.1%		-43.2% (active)	3.79% (active)	-11.9% (active)	103%
CCN1Cc2c(/C=C/c3ccccc3)nc3ccc(OC)cc3c2N(c2cccc(Cl)c2)C1	64.2%	63.6%	93.3%	76%	20.2%	20.6%	52.3%	73%	95.9%	77.5%	66.9%	60.6%	63.8%	101%	98%		55.4%	11.7%	58.6%	85.5%
O=C(O)c1ccc(Cl)cc1Nc1ccc(F)cc1	101%	83.6%	87.1%	52.3%	83.9%	102%	92.4%	43.1%	86.2%	93.4%	67.3%	69.4%	62.5%	84.9%	82.4%	29.1%	56.8%	57.2%	31.4%	
Cc1cccc(NC2=C(C#N)C(=O)NC3(CCCC3)S2)c1	103%	90.7%	94.2%	97.4%	105%	95.7%	98.7%	96.5%	105%	98.2%	106%	97.3%	93.8%	107%	98.2%		98.4%	94.9%	90.2%	96.9%
CC(C)=CCc1cc(O)cc2c1OC(C=C(C)C)C1=C2C(=O)C2=C(NCCS2(=O)=O)C1=O (configuration not stated)	-14.9% (active)	18.5%	-44.5% (active)	-85% (active)	10%	-96.7% (active)	-18.9% (active)	-56.2% (active)	-33.4% (active)	-28.9% (active)	-1.26% (active)	-59% (active)	67.3%	106%	26.2%		-34.5% (active)	1.49% (active)	1.9% (active)	50.2%
O=C(Nc1ccncc1)C(=O)c1cn(S(=O)(=O)c2cccc(Cl)c2)c2ccccc12	29%	85.3%	89.8%	61.2%	72.4%	51.7%	61.2%	44.6%	86.5%	57.7%	52.3%	75.5%	57.7%	87.6%	82.8%	63.8%	53.1%	12%	72.4%	
CN1CCC(CNc2cc(C3(C(=O)Nc4cc(C(=O)Nc5ccc(Cl)c(C(F)(F)F)c5)ccc4F)CC3)ncn2)CC1	-26.6% (active)	23.1%	-34.1% (active)	-37.5% (active)	-23% (active)	-95.4% (active)	32.9%	-74.2% (active)	-54.7% (active)	-57.2% (active)	46.7%	78.8%	7.95% (active)	84.5%	20.1%		-37.5% (active)	-26.7% (active)	-23.9% (active)	96%
CS(=O)(=O)Nc1cccc(-c2cc(-c3ccccc3Cl)c(C#N)c(N)n2)c1	15.6%	-26.4% (active)	49%	24.7%	22.3%	30.9%	42.8%	43.7%	69.1%	38.5%	27%	51.6%	26%	63.5%	46.8%	16.1%	24.6%	23.9%	20.6%	
CCCCOc1ccc(NC(=O)Nc2nnc(C)s2)cc1	99.4%	105%	98.2%	93.2%	92.5%	102%	82.5%	78.9%	106%	105%	99.6%	93.3%	87%	118%	94.5%		90.4%	101%	72.9%	108%

From PubChem BioAssay (NCI)
